Assay [1] is described as follows: qHTS Assay for Identification of Small Molecule Inducers of Hypoxia Response (AID 2120; active = well fitted curve in the direction sought with a large enough effect in the signal ratio, with a control signal flat, not every such curve was filed as active; the % refers to the signal ratio). The gist of the method:
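Cell-based qHTS for reporter induction: hypoxia response element controlled beta-lactamase in ME-180 cells. Compounds incubated 17 h at 37 degrees C; activity from blue/green (460/530 nm) ratio, inducers ranked by AC50.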

The nature of assay [2]: qHTS for differential inhibitors of proliferation of Plasmodium falciparum line HB3 (AID 1886).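 Also: potency is read from the fitted curve at half-maximal effect; parasites grown with compound for 72 h before SYBR Green readout.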 The note with it: Potency: Plasmodium falciparum HB3 proliferation inhibition.
The target of assay [3] is Ferritin light chain (Equus caballus) (UniProt P02791). Put plainly: qHTS Validation Assay for Identification of Novel General Anesthetics (AID 2323). Also: series mostly up to about 77 µM. The gist of the method:
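Competitive displacement of profluorescent 1-aminoanthracene (1-AMA, 50% saturated solution in PBS) from 10 uM horse-spleen apoferritin. Compounds incubated 10 min at room temperature; fluorescence read at 380 nm excitation/535 nm emission, normalized to free 1-AMA and complex, fitted with four-parameter Hill equation.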

The nature of assay [4]: Cytometric Cell-Based qHTS for Inhibitors of the mTORC1 Signaling Pathway in MEF (Tsc2-/-, p53-/-) Cells (AID 2660).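 Also: Tsc2 and p53 null MEFs carrying empty vector with compound for 24 h; percent of cells above a phospho-rpS6 to PI ratio cutoff in each well; series mostly up to about 38 µM.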 The gist of the method: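 Cells are plated, treated with compound for 24 hrs at 37 degree Celsius, then fixed, blocked and immunostained for phospho-rpS6 Ser235/236. Propidium iodide counterstain follows. Per-well % positive cells is derived from the PI-normalized phospho-S6 signal.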

Assay [5] in a line: High Content Imaging Cell-Based qHTS for Inhibitors of the mTORC1 Signaling Pathway in MEF (Tsc2-/-, p53-/-) Cells (AID 2666).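 Also: percent of cells scored positive for phospho-rpS6 Ser235/236 immunostaining by imaging.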 The procedure, abridged: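 MEF Tsc2-/- p53-/- (empty vector), DMEM/10% FBS; cpd 24 h 37 °C; PFA fix, Alexa-488 p-rpS6 S235/236 Ab, Hoechst; imaged; rapamycin-defined inhibition; % positive cells/well.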
Assay [6] can be described thus: High Content Imaging Cell-Based qHTS for Inhibitors of the mTORC1 Signaling Pathway in MEF Cells (AID 2667).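 Also: Tsc2-/- p53-/- MEFs stably re-expressing wild-type Tsc2 exposed 24 h; series mostly up to about 38 µM.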 The procedure, abridged:
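Read-out is the share of phospho-rpS6-positive cells per well, from Hoechst-normalized Alexa-488 Ser235/236 staining imaged on IN Cell. Cells: WT Tsc2-expressing Tsc2-/-, p53-/- MEFs exposed to compound for 24 hrs.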

The nature of assay [7]: Validation screen for small molecules that induce DNA re-replication in MCF 10A normal breast cells (AID 463097). Also: nearly all actives have a fitted effect of over 60% in size. The gist of the method:
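Readout: Hoechst nuclear fluorescence intensity, 405 ex / 500-530 em, by scanning plate imager; re-replication scored as increase in nuclei with elevated DNA content. Cells exposed to compound 48 hr, 37 C, 5% CO2 beforehand.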

For assay [8], the target named is Ubiquitin carboxyl-terminal hydrolase 2 (Homo sapiens) (UniProt O75604). Put plainly: qHTS Validation Assay for Inhibitors of Ubiquitin-specific Protease USP2a Using CHOP2 as the Reporter (AID 463106). The procedure, abridged:
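Fluorescence read-out at Ex 485nm/Em 531nm after 60min RT, following addition of 25nM Ub-CHOP2 plus 25nM reporter substrate to USP2 core (10nM) pretreated 30min with compound. Data normalized to NEM full inhibition; concentration-response curves fitted.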

For assay [9], the target named is DNA polymerase III PolC-type (Bacillus subtilis (strain 168)) (UniProt P13267). Put plainly: qHTS Validation Assay for the Inhibitors of DNA Replication in Gram-Positive Bacteria (AID 485295).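 Also: PicoGreen fluorescence of double-stranded DNA made on primed circular M13 template; series mostly up to about 57 µM.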 The procedure, abridged:
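Reconstituted B. subtilis holoenzyme (Pol III, beta clamp, SSB, primase) was preincubated with compound at room temperature, then given single-stranded circular M13Gori plus dNTPs and NTPs. EDTA-containing PicoGreen stopped the reaction, and dsDNA product was read by fluorescence.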

Assay [10] concerns the target Tumor susceptibility gene 101 protein (Homo sapiens) (UniProt Q99816). The assay can be described thus: qHTS Validation Assay for Iinhibitors of HIV-1 Budding by Blocking the Interaction of PTAP/TSG101 (AID 485342; calls by dose curve). The procedure, abridged:
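Tsg101 binding domain (10 uM final) in pH 7.5 HEPES/NaCl/Tween 20/EDTA/TCEP buffer was mixed with pin-transferred compounds, then FITC-labeled PTAP peptide (50 nM final) was added; after 20 min at r.t., fluorescence polarization was read.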

The target of assay [11] is Beta-2 adrenergic receptor (Homo sapiens) (UniProt P07550). Put plainly: qHTS validation assay of beta-arrestin-biased ligands of beta2-adrenergic receptor (AID 485366). The procedure, abridged:
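Compound series up to 46 microM applied to beta2-AR/beta-arrestin Tango cells, 18 hr, 37 degrees C, 5% CO2. Read-out: tTA-driven luciferase luminescence, converted to %Activity; concentration-response curves assigned curve classes.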

The target of assay [12] is Thioredoxin reductase 1, cytoplasmic (Rattus norvegicus) (UniProt O89049). The assay can be described thus: qHTS Assay for Substrates of Mammalian Selenoprotein Thioredoxin Reductase 1 (TrxR1) (AID 488772).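 Also: series mostly up to about 57 µM; a drop in NADPH fluorescence below the no-compound background marks a TrxR1 substrate.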 The gist of the method:
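In this dual-purpose format, potential substrates are identified from the first fluorescence read after selenite addition, not from the 8-minute delta. Rat enzyme is preincubated with NADPH and then with compound at ~22 deg C.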

Assay [13] has as its target ATP-dependent DNA helicase Q1 (Homo sapiens) (UniProt P46063). Put plainly: qHTS Validation Assay for Inhibitors of RecQ-Like Dna Helicase 1 (RECQ1) (AID 2353). The gist of the method: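 RECQ1T1 50 nM; forked duplex (20 bp + 30-nt ss tails) 200 nM, ATP 2 mM final; pH 8.0, 2 mM MgCl2, 2.5 ug/ml poly(dI-dC); 15 min compound preincubation; discontinuous kinetic read over 2 h at RT.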

The target of assay [14] is RecQ-like DNA helicase BLM (Homo sapiens) (UniProt P54132). The assay can be described thus: qHTS Validation Assay for Inhibitors of Bloom's syndrome helicase (BLM) (AID 2364). The procedure, abridged: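 50 nM BLM preincubated 15 min at room temperature with compound in pH 8.0 Tris buffer containing 2.5 ug/ml poly(dI-dC); started with 200 nM TAMRA/BHQ-2 forked duplex and 2 mM ATP (final). Unwinding read as TAMRA fluorescence increase, two reads 2 h apart.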

Assay [15] can be described thus: Cytometry Cell-Based qHTS for Inhibitors of the mTORC1 Signaling Pathway in MEF cells (AID 2668).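 Also: Tsc2-/- p53-/- mouse embryonic fibroblasts stably re-expressing wild-type Tsc2; percent cells positive for phospho-rpS6 Ser235/236 relative to propidium iodide stain; series mostly up to about 38 µM.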 The gist of the method:
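WT MEFs (Tsc2-/-, p53-/- stably re-expressing WT Tsc2) in DMEM + 10% FBS received compounds 24 hrs after plating, for 24 hrs at 37 degree Celsius. Fixed cells stained with Alexa-488 anti-phospho-rpS6 Ser235/236 and propidium iodide; laser-scanning cytometry read-out.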

The nature of assay [16]: qHTS Validation Assay to Find Inhibitors of Chronic Active B-Cell Receptor Signaling (AID 485345; active = well fitted curve in the direction sought with a large enough effect in the main read-out, with a control signal flat, not every such curve was filed as active; also: potency is read from the fitted curve at half-maximal effect). The procedure, abridged: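 TMD8 ABC-DLBCL cells stably carrying doxycycline-inducible IkappaBalpha–green luciferase fusion plus unfused red luciferase; compounds 46 uM to 3 nM, 4 h at 37C with doxycycline. Corrected green/red luminescence ratio normalized to 10 uM MG-132 and basal cell wells; curves fitted.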

The nature of assay [17]: Quantitative high throughput screen for delayed death inhibitors of the malarial parasite plastid, 96 hour incubation (AID 488745). Also: nearly all actives have a fitted effect of over 70% in size. Also: potency is read from the fitted curve at half-maximal effect. The gist of the method: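 Readout is firefly luciferase luminescence from an integrated reporter in P. falciparum; lower signal marks inhibited growth. Cultures at 2% hematocrit and 0.1% parasitemia were treated with compound across two generations (96 h, 37 C, 5% CO2).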

Assay [18] in a line: Quantitative high throughput screen for delayed death inhibitors of the malarial parasite plastid, 48 hour incubation (AID 488752). Also: nearly all actives have a fitted effect of over 65% in size. Also: potency is read from the fitted curve at half-maximal effect. The procedure, abridged: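 First, compound was pinned into RPMI 1640 medium containing 0.5% Albumax. Next, reporter-parasite-infected erythrocytes were added to 2% hematocrit and 0.1% parasitemia. After 48 h at 37 C under 5% CO2, luciferase detection reagent was added and luminescence read.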

The target in assay [19] is ATP-dependent 6-phosphofructokinase (Trypanosoma brucei brucei) (UniProt O15648). The assay can be described thus: qHTS Validation Assay to Find Inhibitors of T. brucei phosphofructokinase (AID 485368). The note with it: outcome: dose series up to 57.5 µM. The gist of the method: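 qHTS format, up to 57 uM. PFK 1.25 nM; F6P 0.5 mM; ATP 0.1 mM; 5 mM MgCl2, 0.01% Tween20, 0.1% BSA; 0.1 M TEA pH 8.0; 45 min RT; ADP-Glo readout; no-enzyme control = full inhibition.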
Chain of ATP-dependent 6-phosphofructokinase (Trypanosoma brucei brucei) (O15648 whole entry, looked up): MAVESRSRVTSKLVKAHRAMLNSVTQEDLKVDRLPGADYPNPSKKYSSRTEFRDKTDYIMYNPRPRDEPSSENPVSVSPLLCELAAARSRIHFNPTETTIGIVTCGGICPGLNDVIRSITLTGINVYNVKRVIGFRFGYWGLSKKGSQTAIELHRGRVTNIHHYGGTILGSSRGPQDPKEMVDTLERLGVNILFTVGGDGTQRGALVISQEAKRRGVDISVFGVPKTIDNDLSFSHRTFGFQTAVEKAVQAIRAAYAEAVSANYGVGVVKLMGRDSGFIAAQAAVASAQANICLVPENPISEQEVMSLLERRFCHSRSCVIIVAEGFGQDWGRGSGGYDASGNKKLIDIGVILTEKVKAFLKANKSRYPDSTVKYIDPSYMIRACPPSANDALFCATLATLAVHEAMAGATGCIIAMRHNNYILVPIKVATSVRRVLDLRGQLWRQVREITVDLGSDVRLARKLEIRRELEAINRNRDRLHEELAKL

Assay [20] can be described thus: qHTS Assay for Modulators of Human Peripheral Myelin Protein 22 (PMP22) Expression/Activity (AID 1967; active = well fitted curve in the direction sought with a large enough effect in the signal ratio; the % refers to the signal ratio). The gist of the method: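 MSC80 mouse Schwann cells stably carrying Pmp22 promoter–green click beetle luciferase plus EF-alpha–red luciferase control were dosed for 24h at 37 °C. Dual-colour luminescence was filter-overlap corrected; %Activity came from green/red ratio versus untreated cells.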

Inconclusive results are not listed. Active and inactive are the calls of the source. Unless noted, calls follow the shape of the dose curve; as a rule, active = well fitted curve in the direction sought with a large enough effect; inconclusive = small, poorly fitted or top-dose-only effect, or another doubt; inactive = no such curve, though single readings can be large; an effect the other way counts as inactive or inconclusive.

Chain of Beta-2 adrenergic receptor (Homo sapiens) (P07550 whole entry, looked up): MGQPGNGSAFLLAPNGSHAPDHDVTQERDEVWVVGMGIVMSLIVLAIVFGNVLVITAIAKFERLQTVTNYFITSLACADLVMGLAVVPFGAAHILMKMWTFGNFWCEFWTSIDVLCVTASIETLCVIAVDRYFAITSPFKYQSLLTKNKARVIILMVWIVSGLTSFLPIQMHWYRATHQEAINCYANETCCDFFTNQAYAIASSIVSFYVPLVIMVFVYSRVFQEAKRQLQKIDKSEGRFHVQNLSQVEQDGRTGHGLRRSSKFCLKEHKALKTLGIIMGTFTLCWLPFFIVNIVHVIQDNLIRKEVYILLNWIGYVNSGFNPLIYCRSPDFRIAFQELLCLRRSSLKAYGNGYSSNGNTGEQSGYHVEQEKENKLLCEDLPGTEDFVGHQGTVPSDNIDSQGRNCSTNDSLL
Chain of ATP-dependent DNA helicase Q1 (Homo sapiens) (P46063 whole entry, looked up): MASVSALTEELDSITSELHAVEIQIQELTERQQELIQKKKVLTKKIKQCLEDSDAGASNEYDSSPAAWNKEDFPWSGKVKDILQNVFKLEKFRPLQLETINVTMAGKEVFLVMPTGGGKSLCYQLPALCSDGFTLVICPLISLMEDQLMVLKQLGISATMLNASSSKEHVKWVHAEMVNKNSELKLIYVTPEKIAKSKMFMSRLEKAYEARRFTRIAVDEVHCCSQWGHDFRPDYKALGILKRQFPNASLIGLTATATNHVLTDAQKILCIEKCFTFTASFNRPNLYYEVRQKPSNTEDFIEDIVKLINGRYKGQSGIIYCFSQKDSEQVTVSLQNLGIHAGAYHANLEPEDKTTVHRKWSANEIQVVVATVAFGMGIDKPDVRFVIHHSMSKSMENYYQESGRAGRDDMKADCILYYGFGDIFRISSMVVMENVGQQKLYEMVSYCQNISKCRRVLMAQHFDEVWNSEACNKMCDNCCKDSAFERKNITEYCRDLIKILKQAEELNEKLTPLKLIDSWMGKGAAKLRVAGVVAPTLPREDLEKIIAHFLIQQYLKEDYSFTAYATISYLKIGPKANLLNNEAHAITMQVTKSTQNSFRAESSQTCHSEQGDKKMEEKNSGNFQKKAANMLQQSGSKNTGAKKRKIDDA
Chain of Ubiquitin carboxyl-terminal hydrolase 2 (Homo sapiens) (O75604 whole entry, looked up): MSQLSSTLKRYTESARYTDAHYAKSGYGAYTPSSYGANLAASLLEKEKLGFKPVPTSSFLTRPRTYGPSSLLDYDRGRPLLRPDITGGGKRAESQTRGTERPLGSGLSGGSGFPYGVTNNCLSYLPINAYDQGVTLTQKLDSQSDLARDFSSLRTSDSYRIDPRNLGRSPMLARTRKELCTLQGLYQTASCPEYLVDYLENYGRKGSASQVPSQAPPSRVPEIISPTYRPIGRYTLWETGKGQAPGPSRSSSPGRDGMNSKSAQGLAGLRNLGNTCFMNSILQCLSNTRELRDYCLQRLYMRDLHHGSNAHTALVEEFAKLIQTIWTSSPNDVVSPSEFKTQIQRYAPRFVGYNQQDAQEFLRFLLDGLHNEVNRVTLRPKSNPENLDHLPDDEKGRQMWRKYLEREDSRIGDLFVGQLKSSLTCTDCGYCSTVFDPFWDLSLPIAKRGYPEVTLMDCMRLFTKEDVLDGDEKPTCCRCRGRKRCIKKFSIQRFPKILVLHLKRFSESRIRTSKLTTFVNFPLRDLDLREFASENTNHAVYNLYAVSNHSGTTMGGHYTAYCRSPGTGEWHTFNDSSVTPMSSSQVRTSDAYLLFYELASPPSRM
Chain of Thioredoxin reductase 1, cytoplasmic (Rattus norvegicus) (O89049 whole entry, looked up): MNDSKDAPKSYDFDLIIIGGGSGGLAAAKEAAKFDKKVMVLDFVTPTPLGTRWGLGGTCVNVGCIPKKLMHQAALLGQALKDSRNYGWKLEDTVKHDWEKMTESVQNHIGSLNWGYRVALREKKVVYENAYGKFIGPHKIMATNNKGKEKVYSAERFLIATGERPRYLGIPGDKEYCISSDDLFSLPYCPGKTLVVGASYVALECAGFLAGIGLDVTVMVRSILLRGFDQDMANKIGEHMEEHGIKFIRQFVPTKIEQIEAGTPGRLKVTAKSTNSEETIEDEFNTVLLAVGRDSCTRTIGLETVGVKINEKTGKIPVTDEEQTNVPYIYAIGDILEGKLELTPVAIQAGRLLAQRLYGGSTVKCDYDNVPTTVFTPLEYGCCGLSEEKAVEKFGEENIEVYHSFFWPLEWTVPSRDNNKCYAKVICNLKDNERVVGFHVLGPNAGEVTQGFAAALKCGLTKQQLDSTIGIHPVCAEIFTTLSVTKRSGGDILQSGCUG
Chain of Tumor susceptibility gene 101 protein (Homo sapiens) (Q99816 whole entry, looked up, the tested form may be a part): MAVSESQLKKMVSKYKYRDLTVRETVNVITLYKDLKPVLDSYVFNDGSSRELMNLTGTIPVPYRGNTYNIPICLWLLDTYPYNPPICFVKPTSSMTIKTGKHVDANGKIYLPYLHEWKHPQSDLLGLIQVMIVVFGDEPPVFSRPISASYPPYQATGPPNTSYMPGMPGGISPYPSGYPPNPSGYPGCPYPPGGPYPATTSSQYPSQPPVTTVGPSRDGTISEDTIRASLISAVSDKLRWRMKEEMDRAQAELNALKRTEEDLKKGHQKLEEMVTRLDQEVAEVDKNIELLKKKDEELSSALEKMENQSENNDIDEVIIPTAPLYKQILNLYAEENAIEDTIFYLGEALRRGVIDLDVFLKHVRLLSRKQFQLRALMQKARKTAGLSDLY
Chain of Ferritin light chain (Equus caballus) (P02791 2-175 limits assumed): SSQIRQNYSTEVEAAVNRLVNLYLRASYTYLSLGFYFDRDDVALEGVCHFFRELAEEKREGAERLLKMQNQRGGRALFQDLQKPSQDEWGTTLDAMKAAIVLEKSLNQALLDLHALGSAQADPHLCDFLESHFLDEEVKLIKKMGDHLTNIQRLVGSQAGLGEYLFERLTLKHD
Chain of DNA polymerase III PolC-type (Bacillus subtilis (strain 168)) (P13267 whole entry, looked up): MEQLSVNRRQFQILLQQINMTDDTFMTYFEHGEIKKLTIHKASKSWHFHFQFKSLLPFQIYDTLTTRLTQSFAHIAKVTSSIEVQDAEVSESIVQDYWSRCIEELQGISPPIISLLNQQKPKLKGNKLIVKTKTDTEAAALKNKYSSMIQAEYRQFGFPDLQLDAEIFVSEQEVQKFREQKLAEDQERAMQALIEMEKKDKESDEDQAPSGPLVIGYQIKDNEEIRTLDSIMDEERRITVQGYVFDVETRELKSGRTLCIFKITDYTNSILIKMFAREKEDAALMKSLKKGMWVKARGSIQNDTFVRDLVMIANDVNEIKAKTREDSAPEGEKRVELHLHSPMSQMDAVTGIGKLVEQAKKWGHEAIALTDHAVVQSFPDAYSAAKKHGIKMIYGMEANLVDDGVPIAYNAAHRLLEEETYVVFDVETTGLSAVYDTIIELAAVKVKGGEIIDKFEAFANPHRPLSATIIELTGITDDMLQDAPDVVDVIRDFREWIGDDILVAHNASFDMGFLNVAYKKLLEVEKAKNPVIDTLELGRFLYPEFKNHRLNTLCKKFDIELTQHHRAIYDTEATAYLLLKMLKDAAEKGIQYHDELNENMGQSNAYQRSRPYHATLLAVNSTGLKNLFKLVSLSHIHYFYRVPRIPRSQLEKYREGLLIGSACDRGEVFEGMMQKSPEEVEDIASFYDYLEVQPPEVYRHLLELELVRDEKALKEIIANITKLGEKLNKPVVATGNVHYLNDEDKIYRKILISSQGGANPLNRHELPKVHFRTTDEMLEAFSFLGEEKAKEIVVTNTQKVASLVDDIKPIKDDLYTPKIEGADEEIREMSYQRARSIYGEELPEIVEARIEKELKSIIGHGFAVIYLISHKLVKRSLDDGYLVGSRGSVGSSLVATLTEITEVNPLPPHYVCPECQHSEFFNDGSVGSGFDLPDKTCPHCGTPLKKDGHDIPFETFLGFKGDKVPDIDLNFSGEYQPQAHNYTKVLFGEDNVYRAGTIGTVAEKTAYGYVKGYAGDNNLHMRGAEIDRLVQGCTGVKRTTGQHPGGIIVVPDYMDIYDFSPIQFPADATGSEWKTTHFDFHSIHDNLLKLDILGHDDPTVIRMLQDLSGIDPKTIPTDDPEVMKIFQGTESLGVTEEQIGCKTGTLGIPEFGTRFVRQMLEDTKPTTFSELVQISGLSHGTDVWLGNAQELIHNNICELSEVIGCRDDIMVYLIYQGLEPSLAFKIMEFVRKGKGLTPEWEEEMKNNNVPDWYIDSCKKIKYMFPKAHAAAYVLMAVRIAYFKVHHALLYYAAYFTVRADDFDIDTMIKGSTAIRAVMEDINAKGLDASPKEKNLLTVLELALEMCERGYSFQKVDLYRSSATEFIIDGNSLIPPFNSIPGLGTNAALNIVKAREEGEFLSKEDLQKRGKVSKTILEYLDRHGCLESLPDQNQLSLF

Turning to `CCCCOCCOCCOCc1cc2c(cc1CCC)OCO2`, the result in assay [1] was inactive.
`CCCC(C(=O)OCCN(CC)CC)(c1ccccc1)c1ccccc1`: the Potency in assay [2] is 2.51 µM (active). In addition, the call in [3], in assay [4], in [8], in [10], in assay [11] and in assay [12] was inactive. For the same molecule, the Potency entry in assay [5], in [6], in [7] and in assay [9] was “inactive” throughout.
Take `CCn1ccnc1CC1COc2ccccc2O1` (stereo not drawn): the molecule was called inactive in assay [3], in assay [4], in [8], in assay [10], in assay [11] and in assay [12]. The Potency entry in [13], in [14], in assay [5], in [6], in [15] and in [7] was “inactive” each time. For the same molecule, the Potency result in assay [9], in [16], in assay [17] and in [18] was “inactive” each time.
With `NC(N)=NC(=O)Cc1c(Cl)cccc1Cl`, the Potency in assay [2] was 1.41 µM (active); in [17], 5.22 µM (active). In addition, the outcome in [3], in assay [4], in assay [8], in assay [10], in [11] and in [19] was inactive. In assay [12], the molecule was classed as inactive. Further, the Potency result in assay [5], in [6], in assay [15] and in [9] was “inactive” in each case.
Take `O=C(CCNNC(=O)c1ccncc1)NCc1ccccc1`: the call in assay [20], in assay [3], in assay [4], in assay [8], in assay [10] and in assay [11] was inactive. For the same molecule, the molecule was classed as inactive in assay [19] and in assay [12]. Besides, the Potency entry in [13], in assay [14], in assay [5], in assay [6], in assay [15] and in [7] was “inactive” throughout. Moreover, the Potency result in assay [9], in assay [16], in assay [17] and in [18] was “inactive” each time.
As for `COc1cc2c(cc1OC)-c1cc(=Nc3c(C)cc(C)cc3C)n(C)c(=O)n1CC2`, the results for the Potency in assay [2], in assay [17] and in assay [18] were 3.55 µM (active), 3.7 µM (active) and 2.62 µM (active), respectively. For the same molecule, the Potency result in assay [13], in assay [5], in assay [6], in assay [15] and in assay [9] was “inactive” in each case. Moreover, the molecule was classed as inactive in assay [4], in assay [8], in assay [10], in assay [11], in assay [19] and in assay [12].
Consider `CCOC(=O)C1=C(C)NC(C)=C(C(=O)OC)C1c1cccc([N+](=O)[O-])c1` (stereo not drawn), for which the Potency was 11.2 µM (active) in assay [2] and 9.2 µM (active) in [16]. Also, the Potency entry in assay [13], in assay [5] and in [9] was “inactive” throughout. Besides, the outcome in assay [4], in assay [8], in [10], in assay [11] and in assay [12] was inactive.
